# Measurements: publication PMC12136788
# Substitutions are numbered along the chain they refer to. Whole data set: some 5,800 sequences, median “enrichment r” near 0.54, cut for the highest 2% near 16. Many of the other results were omitted from the sample, so the highest values are more common in it than they were.
# B1: chr22:41636480:41636706:+|CDS|ENSG00000196419|unk|FALSE|unique (ssRNA)
# RNA: GGGAGUUCUACAGUCCGACGAUCAUGGGCCACGGAUCUGACUACUCACUCAGUGAAGUGCUGUGGGUCUGUGCCAACCUCUUUAGUGAUGUCCAAUUCAAGAUGAGUCAUAAGAGGAUCAUGCUGUUCACCAAUGAAGACAACCAACAGAGGAUUGAGCAUCA
# B2: chr1:223774945:223775046:+|3pUTR|ENSG00000162909|msi1|total|mutant (ssRNA)
# RNA: GGGAGUUCUACAGUCCGACGAUCAAAUACACUUUGUAUCUGGACCUCAAAAUUAUGGGAACAUUUACUUAAACGGAUGAUCACCGCUGAAAAUAAUGAUACUGUCAAUUUGAGACCGCAGAAGUUUCACACAUCAAAGUAAAACAACAGAGGAUUGAGCAUCA
# B3: chr2:108783740:108783841:+|CDS_3pUTR|ENSG00000153201|msi1_unk|FALSE|overlapping (ssRNA)
# RNA: GGGAGUUCUACAGUCCGACGAUCCAAUAAUUCUCAAUUUGUUAUAACACUGAAGAAAGCAGAACAUUUGGACUUUAAGCAUGUAGUAUUUGGGUUUGUUAAGGAUGGCAUGGAUACUGUGAAAAAGAUUGAAUCAUUUGGUUCCAACAGAGGAUUGAGCAUCA
# B4: chr16:61647241:61654101:-|three_prime_utr|ENSG00000150394|control|control|control (ssRNA)
# RNA: GGGAGUUCUACAGUCCGACGAUCAAAGAAACUUGACAGUGGAUUAUAAAUAAAUCACUGGAACUGAGCAUUCUGUAAUAUUCUAGGGUCACUCCCCUUAGAUACAACCAAUGUGGCUAUUUGUUUUAGAGGCAAGUUUAGCACCAACAGAGGAUUGAGCAUCA
# B5: chr1:62864655:62864756:+|3pUTR|ENSG00000125703|unk|FALSE|unique (ssRNA)
# RNA: GGGAGUUCUACAGUCCGACGAUCUUUGUUAACUGUGAUAUGCAUACACUUAUAUAAGCAGAAUUAUGAGUUAAAGUAAUACUUAGCAAUAUGAUUUUAUAAUGGCUCCUCAUUAUGCUUGCUGUUGAACCUUUUAUGAGGAGUCAACAGAGGAUUGAGCAUCA
# B6: chr12:89642165:89642281:-|CDS|ENSG00000070961|unk|total|mutant (ssRNA)
# RNA: GGGAGUUCUACAGUCCGACGAUCGCCAAAAACCUUUCUUCAAUCCGUAUGGGAAGCAUUACAAGAUGUCACUUUAAUUAUAUCCGAAAUUGCAGCCACCGUAUCAUUGGGCCUUUCUUUUUAUCAGCCUCCAGAAGGGGAUAACAACAGAGGAUUGAGCAUCA
# B7: ENSG00000070961:be:win_6051|3pUTR|ENSG00000070961|bound_else_gene|NA|bound_elsewhere_windowed (ssRNA)
# RNA: GGGAGUUCUACAGUCCGACGAUCCAGAAAUUUCCAGAGCAUUAUGUAGGUAGAAAAAAAUGCAAGCAAGCUGUUAAAGAUCUUGGAUCCCAUUAUAUAGUAUGUAUAGCUGAAAUCUGUAAUUCAAUCACUUUUUCUCUUUUACAACAGAGGAUUGAGCAUCA
# B8: chr8:42175503:42175666:-|3pUTR|ENSG00000104368|msi1|FALSE|unique (ssRNA)
# RNA: GGGAGUUCUACAGUCCGACGAUCAUGAAAGCAUGUCUCAAUAGUAAAAGAUAACAAGAUCUUUCAGGAAAGACGGAUUGCAUUAGAAAUAGACAGUAUAUUUAUAGUCACAAGAGCCCAGCAGGGCCUCAAAGUUGGGGCAGGCAACAGAGGAUUGAGCAUCA
# B9: chr8:74853834:74853946:+|3pUTR|ENSG00000137558|unk|total|mutant (ssRNA)
# RNA: GGGAGUUCUACAGUCCGACGAUCAAGUGCUUUUUUUUUUCUGAAUUAAUCCGGUAUUGGUAAAAUAUAUUUUUAAAUUCCGUCCGCUUUAUAAACACAAUCCGAAUUACAAUUAAUUAACAGAGGUAUAAUUGUCUCACUUUCCAACAGAGGAUUGAGCAUCA
# B10: chr3:97755980:97756081:+|3pUTR|ENSG00000080224|unk|total|mutant (ssRNA)
# RNA: GGGAGUUCUACAGUCCGACGAUCUAAUUAAAAAUCUCUUUCCUACCUUCCGUAAUUUGCCGGAUGAACUGUAUGCAUUCCGACCGAAAUUGCUUUUGUUAAAUUUACAUUUAAACACAUCUUCAUUCACUCCGAGAAGCCAUACAACAGAGGAUUGAGCAUCA
# B11: chr8:42175503:42175666:-|3pUTR|ENSG00000104368|msi1|total|mutant (ssRNA)
# RNA: B8 RNA with U41C, A42C, U83C, A84C, U89C, A90C, U104C, A105C
# B12: chr6:145382534:145384023:-|three_prime_utr|ENSG00000112425|control|control|control (ssRNA)
# RNA: GGGAGUUCUACAGUCCGACGAUCUCAACAUGAUUUAACAGAUCUAUAUGUUAAAGGAGAAAAAGAUAUGUGGAUGCUAUCAAUAGUAGCUGAAAAGCAUUUUCAGAAAUCUGUAAGUAGAGGAAAUGUAUUCAUAUGUUUCUACAACAGAGGAUUGAGCAUCA
# B13: chr12:123662440:123662541:+|3pUTR|ENSG00000111358|unk|FALSE|unique (ssRNA)
# RNA: GGGAGUUCUACAGUCCGACGAUCAAUGGAAAUCACAAUUUUAAGUCUAGGAAAUAAAGUAUUAUAUAUACUUUCAAACAAGCUAGCAAGGCUUUUAUUAUUACUUUUUUAUUUGAAAUAUCUUAUAUAUUUGGUUAGUUCUGUCAACAGAGGAUUGAGCAUCA
# B14: chr3:62294137:62294238:+|3pUTR|ENSG00000144724|msi1|FALSE|unique (ssRNA)
# RNA: GGGAGUUCUACAGUCCGACGAUCUGAGACCCUUUAGUUAUUCUCCAUUAAUGCUUCUUAGUUUGUAAUACCAUACCUCACAGUAGGUAGAAGAAUGAAAACUUCUGCAGGUGUGUAAUUUUGAAACUAGUCCUCUAAAAAUUCCAACAGAGGAUUGAGCAUCA
# B15: ENSG00000070961:be:win_6001|3pUTR|ENSG00000070961|bound_else_gene|NA|bound_elsewhere_windowed (ssRNA)
# RNA: GGGAGUUCUACAGUCCGACGAUCCAAGACAUGCUUAGUGUGUAUUUCUCUCUUUGAGACACUGUAAUUUCUACCAGAAAUUUCCAGAGCAUUAUGUAGGUAGAAAAAAAUGCAAGCAAGCUGUUAAAGAUCUUGGAUCCCAUUCAACAGAGGAUUGAGCAUCA
# B16: chr3:97755980:97756081:+|3pUTR|ENSG00000080224|unk|FALSE|unique (ssRNA)
# RNA: B10 RNA with C49U, C50A, C59U, C60A, C79U, C80A, C83U, C84A, C131U, C132A
# B17: chr8:74853834:74853946:+|3pUTR|ENSG00000137558|unk|FALSE|unique (ssRNA)
# RNA: B9 RNA with C50U, C51A, C79U, C80A, C83U, C84A, C101U, C102A
# Target: MSI1 full-length (mouse, UniProt Q61474 1-362)
# Experiment: nsRBNS (natural sequence RNA bind-n-seq); RBNS binding buffer (assumed for nsRBNS): 25 mM Tris pH 7.5, 150 mM KCl, 3 mM MgCl2, 0.01% Triton X-100, 500 ug/ml BSA, 20 U/ml SUPERase-In, 4 C; UNK is unkempt and MSI1 is Musashi-1; names of the RNAs are library labels; protein concentration not given here; high values mean tight binding
# Sequence of MSI1 full-length (Q61474 whole entry): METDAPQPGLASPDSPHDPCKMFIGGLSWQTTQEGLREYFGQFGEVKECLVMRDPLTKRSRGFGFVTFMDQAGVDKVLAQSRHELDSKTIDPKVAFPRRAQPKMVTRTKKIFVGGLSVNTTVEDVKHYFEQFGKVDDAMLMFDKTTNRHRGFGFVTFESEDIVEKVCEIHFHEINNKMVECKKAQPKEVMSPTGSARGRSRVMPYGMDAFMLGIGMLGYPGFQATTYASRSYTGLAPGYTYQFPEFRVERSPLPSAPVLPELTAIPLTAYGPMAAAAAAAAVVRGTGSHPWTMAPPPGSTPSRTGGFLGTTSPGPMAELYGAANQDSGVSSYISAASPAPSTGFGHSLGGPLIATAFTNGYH
row,Binder,binding signal [enrichment R]
1,B1,0.384
2,B2,0.211
3,B3,0.864
4,B4,1.27
5,B5,0.957
6,B6,0.453
7,B7,37.4
8,B8,41.9
9,B9,1.6
10,B10,1.21
11,B11,0.44
12,B12,1.04
13,B13,12.8
14,B14,8.1
15,B15,0.464
16,B16,19.4
17,B17,47.1
